About 83,000 compounds went through this panel and 20% of them were active in at least one assay; those are over-represented in the sample as a whole.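 96-well plates, one dose, 48 hours. Percent growth reported; active if below 10.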 Unmarked numbers belong to inactive results. Activity calls are given as the source filed them.

Some test systems named below: DU-145 prostate; K-562 leukemia; MALME-3M melanoma; RXF 393 renal; SF-268 CNS; SF-295 CNS; SF-539 CNS; UACC-257 melanoma; M14 melanoma; MDA-MB-231 breast.
Assay in all cases: NCI-60 one-dose screen, 48 h (100 = growth as untreated, 0 = no growth, -100 = all killed)
Common to all, as to settings: 10 µM

For `COc1ccc2c(c1)CCc1c-2n[nH]c1-c1[nH]nc2c1CCc1cc(OC)ccc1-2`, the growth in the test with DU-145 prostate was 86.2%; in the test with K-562 leukemia, 20.8%; in the test on MALME-3M melanoma it was 46.6%; with RXF 393 renal it was 54.3%; in the test with SF-268 CNS it was 86.2%; in the test on SF-295 CNS, 29.6%. In addition, the growth in the test with SF-539 CNS is 31.8%; in the test with UACC-257 melanoma, 82.5%; with M14 melanoma, 36.1%.

As to `CC(=O)Cc1cc(-c2cc(CC(C)=O)[nH]n2)n[nH]1`, the growth in the test with DU-145 prostate is 107%; in the test on K-562 leukemia it was 99.5%; with MALME-3M melanoma, 94.6%; in the test with RXF 393 renal, 103%; in the test on SF-268 CNS, 98.5%; in the test on SF-295 CNS, 94.7%. Further, the growth in the test on SF-539 CNS is 98%; in the test on UACC-257 melanoma it was 93%; in the test on M14 melanoma it was 99.5%.

As to `COC(=O)C(C)Oc1ccc(OC#N)cc1` (configuration not stated), the growth in the test with DU-145 prostate is 105%; with K-562 leukemia it was 94.1%; with MALME-3M melanoma, 93.1%; in the test on RXF 393 renal, 101%; with SF-268 CNS it was 98.9%; in the test on SF-295 CNS it was 96.3%. In addition, the growth is 94.6% with SF-539 CNS, 104% in the test with UACC-257 melanoma and 101% in the test with M14 melanoma.

For the molecule `O=C(Cc1nc2ccc([N+](=O)[O-])cc2nc1CC(=O)c1cccnc1)c1cccnc1`, the growth in the test with DU-145 prostate is 76.5%; with K-562 leukemia, 70.7%; with MALME-3M melanoma it was 68.5%; in the test with RXF 393 renal it was 20.1%; in the test with SF-268 CNS, 47%; with SF-295 CNS, 54.5%. Also, the growth in the test on SF-539 CNS was 30.1%; in the test on UACC-257 melanoma, 78.6%; in the test on M14 melanoma it was 82.8%.

As to `Cc1cc(NC(=O)CSCC(=O)O)no1`, the growth was 112% in the test on DU-145 prostate; 117% in the test with K-562 leukemia; 96.8% with MALME-3M melanoma; 103% in the test with RXF 393 renal; 114% in the test with SF-268 CNS; 94.2% in the test on SF-295 CNS. Moreover, the growth in the test on SF-539 CNS was 96.4%; in the test with UACC-257 melanoma, 95.4%; in the test with M14 melanoma, 99.6%.

On to `COC(=O)c1cc(-c2ccc(Cl)c(Cl)c2)[nH]c(=O)c1C#N`, for which the growth with DU-145 prostate was 108%; in the test with K-562 leukemia, 108%; in the test with MALME-3M melanoma, 89.1%; in the test on RXF 393 renal it was 109%; in the test on SF-268 CNS it was 102%; in the test with SF-295 CNS, 96.1%. The growth was 101% in the test with SF-539 CNS, 98.4% in the test with UACC-257 melanoma and 99.2% with M14 melanoma.

As to `CCOC(=O)c1cc(/C=C/c2cccc(Cl)c2)on1`, the growth was 95.2% in the test on DU-145 prostate; 31.6% in the test on K-562 leukemia; 93.1% with MALME-3M melanoma; 97.1% in the test on RXF 393 renal; 93.7% with SF-268 CNS; 88.2% with SF-295 CNS. Further, the growth in the test on SF-539 CNS is 89.6%; in the test on UACC-257 melanoma, 108%; with M14 melanoma, 78.8%.

As to `CC(=O)CC(=O)N(C)C`, the growth with DU-145 prostate was 104%; in the test with K-562 leukemia, 101%; in the test with MALME-3M melanoma, 98.7%; in the test on RXF 393 renal, 110%; in the test on SF-268 CNS, 101%; in the test with SF-295 CNS it was 95.8%. Besides, the values for the growth in the test on SF-539 CNS, in the test on UACC-257 melanoma and with M14 melanoma were 97.6%, 99.3% and 107%, respectively.

Consider `O=C1C=CC2=C3c4cc(O)c(O)cc4CC3(O)COC2=C1O` (configuration not stated), for which the growth was 119% with DU-145 prostate; 108% in the test on K-562 leukemia; 124% with MALME-3M melanoma; 99.1% with MDA-MB-231 breast; 107% with SF-268 CNS; 107% in the test with SF-295 CNS. In addition, the growth was 90% with SF-539 CNS and 102% with M14 melanoma.

As to `O=[N+]([O-])c1ccc(-c2noc(-c3cccs3)n2)cc1`, the growth was 89.3% in the test on DU-145 prostate; 93.7% in the test on K-562 leukemia; 91.7% with MALME-3M melanoma; 92% with RXF 393 renal; 101% in the test with SF-268 CNS; 72.9% in the test with SF-295 CNS. Besides, the growth is 81.3% in the test on SF-539 CNS, 100% in the test with UACC-257 melanoma and 91.7% in the test on M14 melanoma.

Consider `CN(C)CCC(=O)c1ccc(O)cc1`, for which the growth is 104% with DU-145 prostate; 104% with K-562 leukemia; 108% with MALME-3M melanoma; 112% in the test on RXF 393 renal; 95.5% with SF-268 CNS; 106% in the test on SF-295 CNS. The growth was 104% with SF-539 CNS, 105% in the test with UACC-257 melanoma and 104% with M14 melanoma.

With `O=C1NC(=O)C2C(=O)NC(=O)C1C21CCc2ccccc21` (configuration not stated), the growth was 115% in the test on DU-145 prostate; 98.2% in the test on K-562 leukemia; 102% in the test with MALME-3M melanoma; 99.3% in the test on RXF 393 renal; 111% in the test with SF-268 CNS; 102% in the test on SF-295 CNS. Moreover, the figures for the growth in the test on SF-539 CNS, in the test on UACC-257 melanoma and in the test with M14 melanoma were 93.7%, 107% and 103%, respectively.

Regarding `CCS(=O)(=O)CCCl`, the growth in the test on DU-145 prostate is 96.8%; in the test with K-562 leukemia, 93%; in the test on MALME-3M melanoma it was 93.3%; in the test on RXF 393 renal it was 105%; in the test on SF-268 CNS, 106%; in the test on SF-295 CNS, 102%. In addition, the growth is 104% with SF-539 CNS, 94.5% with UACC-257 melanoma and 94.4% with M14 melanoma.

`CCC/C=C(/C(C)=O)C(=O)OCC`: the growth is 114% with DU-145 prostate; 104% with K-562 leukemia; 118% in the test with MALME-3M melanoma; 105% in the test with MDA-MB-231 breast; 84.5% in the test with SF-268 CNS; 282% in the test with SF-295 CNS. In addition, the growth in the test on SF-539 CNS is 117%; in the test with UACC-257 melanoma, 81.2%; with M14 melanoma, 118%.

Consider `CCOC(=O)c1cc(/C=C/c2ccc(Cl)cc2Cl)on1`, for which the growth with DU-145 prostate is 30.6%; with K-562 leukemia it was 5.36% (active); in the test with MALME-3M melanoma, 69.6%; in the test with RXF 393 renal, -37.3% (active); in the test on SF-268 CNS, 89.1%; in the test with SF-295 CNS, 17.6%. Also, the values for the growth with SF-539 CNS, with UACC-257 melanoma and in the test on M14 melanoma were -48.5% (active), 105% and 56%, respectively.

Regarding `c1ccc(Cc2ccccc2)cc1`, the growth with DU-145 prostate was 103%; in the test on K-562 leukemia it was 119%; in the test with MALME-3M melanoma, 96%; in the test with MDA-MB-231 breast, 105%; with SF-268 CNS it was 107%; in the test with SF-295 CNS, 110%. In addition, the growth was 93.5% in the test with SF-539 CNS and 112% in the test with M14 melanoma.

These data come from PubChem BioAssay (NCI).
